Data reported in PubChem BioAssay.
Values joined by “and” are separate entries in the source; they are usually repeats but may differ in a detail not shown here. Identical values can stand only once.

Assay: sensitizers of A549 cells to miR-34 induction, primary screen, imaging, A549 dox-inducible miR-34, nuclei and caspase counts (AID 1347080); further: test concentration not given here
Conditions: A549 miR-34 inducible, Hoechst nuclei count, 48 h; measured here: relative caspase fold change +Dox/-Dox

| Compound | fold change |
| --- | --- |
| CCC(=O)[C@@]1(C)[C@H](C)C[C@H]2[C@@H]3CCC4=CC(=O)C=C[C@]4(C)[C@H]3[C@@H](O)C[C@@]21C | 0.845 |
| CN(C)CC(=O)Nc1ccc2[nH]c(=O)c3ccccc3c2c1 | 0.694 and 0.571 |
| CC1OC(n2cc(F)c(=O)[nH]c2=O)C(O)C1O (centres undefined) | 2.09 |
| CC1(C)S[C@@H]2[C@H](NC(=O)COc3ccccc3)C(=O)N2C1C(=O)O (some centres undefined) (tested in a mixture with another compound) | 0.818 |
| Nc1ccn(C2OC(CO)C(O)C2(F)F)c(=O)n1 (centres undefined) | 0.857 |
| CC[N+](CC)(CC)CCC(O)(c1ccccc1)C1CCCCC1 (centres undefined) | 0.741 |
| CNCCC=C1c2ccccc2C=Cc2ccccc21 | 1.27 |
| Cc1cn(C2CC(N=[N+]=[N-])C(CO)O2)c(=O)[nH]c1=O (centres undefined) | 1.14 |
| CC(C=CC(=O)NO)=CC(C)C(=O)c1ccc(N(C)C)cc1 (centres undefined) | 0.765 |
| NC(=S)NN=Cc1ncccc1N | 0.619 |
| c1ccc(CNc2ncnc3nc[nH]c23)cc1 | 1.32 |
| O=C(O)C(O)C(O)C(O)C(O)C(=O)O (centres undefined) (tested in a mixture with another compound) | 0.792 |
| O=C1OC(C(O)CO)C(O)=C1O (centres undefined) | 1.05 |
| CC(C)(C#N)c1ccc(N2C(=O)OCc3cnc4ccc(-c5cnc6ccccc6c5)cc4c32)cc1 | 0.673 |
| CC1CN(c2c(F)c(N)c3c(=O)c(C(=O)O)cn(C4CC4)c3c2F)CC(C)N1 (centres undefined) | 1.47 |
| CCCCN(Cc1ccc(C(=O)NO)cc1)C(=O)Nc1ccccc1 | 0.418 |
| C[C@@H]1C[C@H]2[C@@H]3C[C@H](F)C4=CC(=O)C=C[C@]4(C)[C@@]3(Cl)[C@@H](O)C[C@]2(C)[C@H]1C(=O)COC(=O)C(C)(C)C | 0.704 |
| O=c1[nH]cnc2c1ncn2C1OC(CO)C(O)C1O (centres undefined) | 0.634 |
| Cc1cc(C=CC#N)cc(C)c1Nc1ccnc(Nc2ccc(C#N)cc2)n1 | 0.615 |
| CCCC1C(=O)N2C(N(C)C)=Nc3ccc(C)cc3N2C1=O (centres undefined) | 0.721 |
| CCCCC[C@H](O)/C=C/[C@@H]1[C@@H](C/C=C\CCCC(=O)O)[C@@H](O)C[C@H]1O (tested in a mixture with another compound) | 1.17 |
| CC(Oc1cc(-c2cnn(C3CCNCC3)c2)cnc1N)c1c(Cl)ccc(F)c1Cl (centres undefined) | 0.695 and 1.44 |
| O=C(O)c1cc2cccc([N+](=O)[O-])c2[nH]1 | 0.523 |
| O=c1[nH]c(=O)n(C2CC(O)C(CO)O2)cc1I (centres undefined) | 0.749 |

Same assay, conditions: A549 miR-34 inducible, Hoechst nuclei count, 48 h; measured here: total cells with miR-34 induction; stronger effect = lower value

| Compound | cell count |
| --- | --- |
| CC(=O)N(CC(C)C(=O)O)c1c(I)cc(I)c(N)c1I (centres undefined) | 9460 |
| Cc1cc(C(=O)NNCc2ccccc2)no1 | 8090 |
| COc1ccccc1S(=O)(=O)Nc1ccc2c(c1)CN(C)C(=O)N2 | 6410 |
| Cc1cc(C#N)cc(C)c1Oc1nc(Nc2ccc(C#N)cc2)nc(N)c1Br | 3910 |
| Nc1ncn(C2OC(CO)C(O)C2O)c(=O)n1 (centres undefined) | 2140 |
| O=C1OC(CN2CCOCC2)CN1N=Cc1ccc([N+](=O)[O-])o1 (centres undefined) | 8420 |
| CCC(=O)OCC(=O)C1(OC(=O)CC)[C@H](C)C[C@H]2[C@H]3[C@H]([C@@H](O)C[C@@]21C)[C@@]1(C)C=CC(=O)C=C1C[C@H]3Cl (some centres undefined) | 6260 |
| Cc1cc(C)c(Nc2ccnc(Nc3ccc(C#N)cc3)n2)c(C)c1 | 2390 |
| CC(C)(C)C(=O)OCOC(=O)[C@@H]1N2C(=O)[C@@H](N=CN3CCCCCC3)[C@H]2SC1(C)C | 9610 |
| CNC(=O)c1c(I)c(C(=O)NCC(=O)Nc2c(I)c(C(=O)O)c(I)c(C(=O)NCCO)c2I)c(I)c(N(C)C(C)=O)c1I | 9020 |
| CNc1ncnc2c1ncn2[C@@H]1O[C@H](CO)[C@@H](O)[C@H]1O | 7800 |
| Nc1nc(=S)c2ncn([C@@H]3O[C@H](CO)[C@@H](O)[C@H]3O)c2[nH]1 | 2980 |
| COc1ccc(CC(N)C(=O)NC2C(CO)OC(n3cnc4c(N(C)C)ncnc43)C2O)cc1 (centres undefined) | 798 |
| O=c1ccn(C2OC(CO)C(O)C2O)c(=O)[nH]1 (centres undefined) | 8240 |
| O=C1NCCN1c1ncc([N+](=O)[O-])s1 | 8920 |
| CC=C1NC(=O)C2CSSCCC=CC(CC(=O)NC(C(C)C)C(=O)N2)OC(=O)C(C(C)C)NC1=O (centres undefined) | 596 |
| CCC(=O)[C@@]1(C)[C@H](C)C[C@H]2[C@@H]3CCC4=CC(=O)C=C[C@]4(C)[C@H]3[C@@H](O)C[C@@]21C | 7190 |
| CN(C)CC(=O)Nc1ccc2[nH]c(=O)c3ccccc3c2c1 | 5000 and 7760 |
| CC1OC(n2cc(F)c(=O)[nH]c2=O)C(O)C1O (centres undefined) | 2920 |
| CC1(C)S[C@@H]2[C@H](NC(=O)COc3ccccc3)C(=O)N2C1C(=O)O (some centres undefined) (tested in a mixture with another compound) | 9020 |

| Compound | cell count |
| --- | --- |
| Nc1ccn(C2OC(CO)C(O)C2(F)F)c(=O)n1 (centres undefined) | 1840 |
| CC[N+](CC)(CC)CCC(O)(c1ccccc1)C1CCCCC1 (centres undefined) | 8200 |
| CNCCC=C1c2ccccc2C=Cc2ccccc21 | 6810 |
| Cc1cn(C2CC(N=[N+]=[N-])C(CO)O2)c(=O)[nH]c1=O (centres undefined) | 8190 |
| CC(C=CC(=O)NO)=CC(C)C(=O)c1ccc(N(C)C)cc1 (centres undefined) | 830 |
| NC(=S)NN=Cc1ncccc1N | 1840 |
| c1ccc(CNc2ncnc3nc[nH]c23)cc1 | 8060 |
| O=C(O)C(O)C(O)C(O)C(O)C(=O)O (centres undefined) (tested in a mixture with another compound) | 8860 |
| O=C1OC(C(O)CO)C(O)=C1O (centres undefined) | 8100 |
| CC(C)(C#N)c1ccc(N2C(=O)OCc3cnc4ccc(-c5cnc6ccccc6c5)cc4c32)cc1 | 2510 |
| CC1CN(c2c(F)c(N)c3c(=O)c(C(=O)O)cn(C4CC4)c3c2F)CC(C)N1 (centres undefined) | 8380 |
| CCCCN(Cc1ccc(C(=O)NO)cc1)C(=O)Nc1ccccc1 | 4530 |
| C[C@@H]1C[C@H]2[C@@H]3C[C@H](F)C4=CC(=O)C=C[C@]4(C)[C@@]3(Cl)[C@@H](O)C[C@]2(C)[C@H]1C(=O)COC(=O)C(C)(C)C | 6960 |
| O=c1[nH]cnc2c1ncn2C1OC(CO)C(O)C1O (centres undefined) | 8460 |
| Cc1cc(C=CC#N)cc(C)c1Nc1ccnc(Nc2ccc(C#N)cc2)n1 | 5740 |
| CCCC1C(=O)N2C(N(C)C)=Nc3ccc(C)cc3N2C1=O (centres undefined) | 8830 |
| CCCCC[C@H](O)/C=C/[C@@H]1[C@@H](C/C=C\CCCC(=O)O)[C@@H](O)C[C@H]1O (tested in a mixture with another compound) | 8520 |
| CC(Oc1cc(-c2cnn(C3CCNCC3)c2)cnc1N)c1c(Cl)ccc(F)c1Cl (centres undefined) | 6060 and 1510 |
| O=C(O)c1cc2cccc([N+](=O)[O-])c2[nH]1 | 8560 |
| O=c1[nH]c(=O)n(C2CC(O)C(CO)O2)cc1I (centres undefined) | 6980 |
